From the supplement of paper PMC7530171
Counter-ions that a name gives are not always drawn. ± gives the standard deviation.

The compounds below were run on THP-1 macrophages infected with Mycobacterium tuberculosis H37Rv (assay: intracellular M.tb growth inhibition relative to DMSO (0) and 4 uM bedaquiline (100); higher = stronger inhibition of intracellular bacterial growth). Conditions: 10 µM; 4 days.
Method: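 OICR kinase inhibitor library screened in duplicate at 10 uM against THP-1 macrophages (PMA-differentiated) infected with M. tuberculosis H37Rv-pTEC27 (tdTomato RFP), 4 days at 37 C. Rows with complete host cell loss (placeholder inhibition 0, cell loss 100) were removed.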

Row | Structure (SMILES) | intracellular M.tb growth inhibition [%]
1 | CN(C)c1cc2c(Nc3ccc4c(cnn4Cc4ccccc4)c3)ncnc2cn1 | 43.5 ± 9.2
2 | Cn1c2ccccc2c2c3c(c4c5ccccc5n(CCC#N)c4c21)CNC3=O | -29.9 ± 36
3 | Oc1cccc(-c2nc(N3CCOCC3)c3sccc3n2)c1 [PI3-Kinase a Inhibitor 2] | -170 ± 240
4 | COc1ccc(OC)c2c(=S)c3ccccc3[nH]c12 | -14.9 ± 44
5 | CNc1cc2c(Nc3cccc(Br)c3)ncnc2cn1 | 30.2 ± 36
6 | COc1cc2ncnc(Nc3cccc(Cl)c3)c2cc1OC [Tyrphostin AG 1478 mesylate] | 2.11 ± 14
7 | Cc1cc(Nc2nc(N[C@@H](C)c3ccc(F)cc3)c(C#N)cc2F)n[nH]1 | -124 ± 150
8 | N#Cc1c(-c2ccccc2)cc(-c2cc(Br)ccc2O)[nH]c1=O | 19.8 ± 17
9 | O=c1c(-c2ccc(O)cc2)coc2cc(O)cc(O)c12 [Genistein] | 10.7 ± 10
10 | NCC(=O)Nc1ccc(-n2nc(C(F)(F)F)cc2-c2ccc3c(ccc4ccccc43)c2)cc1 | 92.3 ± 8.1
11 | CN(C)S(=O)(=O)c1ccc2c(c1)/C(=C/c1cc3c([nH]1)CCCC3)C(=O)N2 | -51.7 ± 62
12 | COc1cc(OC)c(/C=C/S(=O)(=O)Cc2ccc(OC)c(NCC(=O)O)c2)c(OC)c1 | -33.5 ± 120
13 | CC#CC(=O)Nc1ccc2ncnc(Nc3cccc(Br)c3)c2c1 | 3.12 ± 4.4
14 | CO[C@@H](C(=O)N1Cc2[nH]nc(NC(=O)c3ccc(N4CCN(C)CC4)cc3)c2C1)c1ccccc1 | -228 ± 250
15 | COc1cc2c(cc1OC)-c1[nH]nc(Nc3cccc(F)c3)c1C2 | 62.2 ± 12
16 | OCCn1cc(-c2ccc3c(c2)CC/C3=N\O)c(-c2ccncc2)n1 | -91.1 ± 160
17 | NS(=O)(=O)c1ccc(Nc2nc(OCC3CCCCC3)c3[nH]cnc3n2)cc1 | 15.4 ± 41
18 | O=C1NCCCc2c1oc1ccc(O)cc21 | 11 ± 28
19 | CCCOc1ccc(/C=C2/SC(=O)NC2=O)cc1 [PIM1/2 Kinase Inhibitor VI] | 24.9 ± 13
20 | O=C(O)c1ccc(-c2c[nH]c3ncc(-c4ccccc4)cc23)cc1C1CCCC1 | -23.5 ± 47
21 | CC(C)n1nc(-c2cc3cc(O)ccc3[nH]2)c2c(N)ncnc21 | 14.1 ± 20
